Compound activity: PubChem BioAssay, National Center for Advancing Translational Sciences (NCATS)
D2 antag: antagonizes the human D2 dopamine receptor. HEK293 TREx D2 cells, calcium flux, dopamine EC80. inhibition, % at 10 µM. 340,000 compounds, 2% hits. AID 485344; in the data active = inhibition above about 30%; inactive = below that, where a call was filed; note: 0% is about no effect
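Inhibition of EC80 dopamine-driven calcium flux, recorded kinetically, defines activity here; cells are a tetracycline-induced HEK293 T-REx line expressing force-coupled D2.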
D2 ag-1: agonists of human D2 dopamine receptor; P14416; HEK293 T-REx D2 cells, calcium flux agonist mode; activation, % at 2 µM; 340,000 compounds, 0.53% hits; AID 485358;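 active = activation over 3 SD above normal in the single-dose calcium agonist read, cut at about 30% in these data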; note: 0% is about no effect
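Agonism scored from kinetic calcium signal (1 read/sec, 180 s) following compound pin transfer, after a 10 s baseline. Cells: HEK293 Trex line expressing inducible D2 receptor coupled to calcium, dye-loaded after overnight culture at 30 C.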
D2 PAM-1: positive allosteric modulators of human D2 dopamine receptor | DiscoveRx D2 beta-arrestin cells, luminescence, 90 min; 100% = 57 uM dopamine signal | AID 624464 | potentiation, % (concentration not given with the values) | P14416 | 360,000 compounds, 0.23% hits; in the data active = potentiation above about 50%; inconclusive = mostly about 30% to 49%
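D2 cells co-treated with compound plus 50 nM dopamine (EC20) for 90 min at 37 deg C to detect potentiation. Beta-arrestin recruitment was read as enzyme-fragment luminescence after 1 h at ambient temperature. Full response was set by 57 uM dopamine.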
D2 ag-2: agonists of human D2 dopamine receptor (beta-arrestin); activation, % (no concentration beside the values); 360,000 compounds, 0.084% hits; P14416; AID 624465; DiscoveRx PathHunter D2 beta-arrestin, luminescence, 90 min; 100% = 57 uM dopamine signal; in the data active = activation above about 40%; inconclusive = between about 15% and that limit
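DiscoveRx PathHunter D2 beta-arrestin cells (2,100/well) attached overnight, then compound-stimulated 90 min at 37 C in HBSS/10 mM HEPES/0.1% Tween-20 buffer; beta-galactosidase complementation read by luminescence after 1 h at ambient temperature. Dopamine 57 uM final (EC100) as control.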
D2 PAM-2: positively modulates the human D2 dopamine receptor allosterically; P14416; HEK293 T-REx D2, calcium flux, EC20 dopamine potentiation; 340,000 compounds, 0.34% hits; potentiation, % at 10 µM;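 active = potentiation over 3 SD above the plate norm, cut at about 30% in these data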; note: 0% is about no effect
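Tetracycline-induced Hek293 Trex D2 cells, force-coupled to calcium, loaded with no-wash calcium dye. Compound added with 180 s kinetic read for agonism, then EC20 dopamine and a further 180 s read for potentiation.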
B2AR arrestin: beta2AR (human) beta-arrestin recruitment activity; P07550; beta-arrestin recruitment to beta2AR, cell-based reporter; Potency, µM (top dose mostly 46.1 µM), without a hit: top-dose activation, most hits filed as activators; 330,000 compounds, 0.02% hits; AID 492947; active = well fitted activation curve with a large enough effect; inconclusive = small, poorly fitted or top-dose-only effect;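 note: potency is the fitted concentration of half-maximal effect; 0% = DMSO controls and full agonism = EC100 isoproterenol or metaproterenol; nearly all actives have a fitted effect of over 65% in size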
Target sequence (P07550 whole entry, looked up): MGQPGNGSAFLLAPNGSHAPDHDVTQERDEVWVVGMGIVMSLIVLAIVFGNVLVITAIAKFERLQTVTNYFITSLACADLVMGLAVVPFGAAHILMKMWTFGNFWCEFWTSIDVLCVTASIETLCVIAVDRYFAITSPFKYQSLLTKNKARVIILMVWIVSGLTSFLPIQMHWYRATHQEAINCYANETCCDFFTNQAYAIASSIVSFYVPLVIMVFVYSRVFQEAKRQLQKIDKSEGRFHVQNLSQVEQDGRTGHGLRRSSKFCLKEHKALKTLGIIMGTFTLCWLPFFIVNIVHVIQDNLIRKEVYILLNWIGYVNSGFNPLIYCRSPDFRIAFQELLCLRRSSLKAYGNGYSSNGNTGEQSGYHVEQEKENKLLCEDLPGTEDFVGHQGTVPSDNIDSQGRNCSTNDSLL
Starred values were filed as active, the others as inactive; ? = inconclusive; . = no result given. Only some compounds are listed: those with a hit (about 2.4% of all), similar ones and a draw of the others.

SMILES | D2 antag | D2 ag-1 | D2 PAM-1 | D2 ag-2 | D2 PAM-2 | B2AR arrestin
Cc1cc(OCC(=O)OCC(=O)N2CCc3ccccc3C2)ccc1Cl | 24 | 0 | 1 | -2 | 36* | 0%
C=CCNc1nc(SC)nc2ccsc12 | 32* | 0 | -18 | -1 | -4 | 0%
Cc1ccc(C)c(-c2nc3cc(N)ccc3o2)c1 | -7 | 1 | -17 | -6 | 33* | 0%
Cc1cccc(/C(N)=N/OC(=O)N2c3ccccc3Sc3ccccc32)c1 | -18 | 0 | 51* | ? | 7 | 0%
CCN(CC)c1ccc2cc(-c3nc4ccccc4[nH]3)c(=O)oc2c1 | 76* | 104* | 17 | 5 | -14 | 3%
O=C(O)c1cccnc1Nc1cccc(C(F)(F)F)c1 | 56* | -1 | 17 | -1 | 5 | 3%
CN(C)CCOc1ccccc1-c1ccccc1 | . | . | -15 | -1 | . | 0%
COc1ccc(CC(=O)Nc2ccccc2C(=O)N2CCOCC2)cc1 | 44* | 0 | -7 | 0 | -7 | -1%
Cc1ccccc1CN1CCN(S(=O)(=O)c2ccc(F)cc2)CC1 | -18 | 1 | -18 | -1 | -2 | 0%
CN(C)c1nn(C(=O)Nc2ccc(Cl)cc2Cl)cc1-c1ccccc1 | 5 | -1 | -12 | -5 | 5 | -1%
Fc1ccc(C2=CC(c3ccco3)n3nnnc3N2)cc1 (stereo not drawn) | -6 | -1 | -2 | 3 | 0 | -1%
CCN(CC(=O)Nc1c(F)cccc1F)C(=O)Cc1sc(C)nc1-c1ccc(F)cc1 | -3 | -1 | 11 | -3 | 17 | 0%
COc1ccc(CC(=O)N/N=C(\C)c2cccc(NC(=O)C3CC3)c2)cc1 | -3 | -1 | -18 | -3 | 4 | 0%
COc1ccc(N2CCN(C3CC(=O)NC3=O)CC2)cc1 (stereo not drawn) | 6 | 0 | -1 | -4 | -3 | -1%
O=C(NCCNc1ccc([N+](=O)[O-])cc1)c1ccccc1Br | -20 | 1 | -5 | 0 | 34* | 0%
CCCOc1ccccc1NS(=O)(=O)c1ccc2[nH]c(=O)[nH]c2c1 | 7 | 2 | -10 | 1 | 1 | 0%
Cc1ccc(C(=O)COC(=O)c2cccc(NC(=O)c3ccc([N+](=O)[O-])cc3[N+](=O)[O-])c2)cc1 | 11 | 0 | 122* | ? | 6 | 7%
CCCCc1nnc(NC(=O)C2CC(=O)N(c3ccc(C)cc3)C2)s1 (stereo not drawn) | -13 | 0 | -1 | -1 | 10 | 0%
COc1ccc2nc3cc(Cl)ccc3c(Nc3cc(C(C)C)c(O)cc3C)c2c1 | 31* | -1 | -10 | 10 | -24 | 0%
Cc1ccc(Nc2nc3ccccc3nc2Nc2c(C)n(C)n(-c3ccccc3)c2=O)cc1 | -2 | 1 | -4 | -2 | -10 | 0%
N#Cc1ccc(OCc2nnc(SCC(=O)c3ccccc3)n2-c2ccccc2)cc1 | -21 | 0 | 3 | -1 | 6 | 0%
CC1(C(=O)NS(=O)(=O)c2ccccc2Cl)CCN1C(=O)Cc1ccccc1Cl (stereo not drawn) | . | . | -6 | -3 | . | .
CN1C(=O)/C(=C/c2ccc(OC(=O)c3ccco3)cc2)SC1=S | -13 | -3 | -21 | 0 | 2 | -1%
COCCNC(=S)N/N=C(\C)c1ccc(Cl)s1 | -2 | 0 | -11 | -6 | 4 | 10µM*
COCc1nc(-c2ccc(-c3ccccc3)nc2OC)no1 | 42* | 0 | -4 | -1 | 5 | 0%
Cc1ccc(Cl)cc1S(=O)(=O)N1CCC(C(=O)NC2CCN(Cc3ccccc3)CC2)CC1 | 31* | 3 | -16 | -3 | -22 | 0%
C/C(=N\NC(=O)CSCc1ccc([N+](=O)[O-])cc1)c1ccccc1O | 77* | 0 | -42 | -4 | -27 | -1%
CC1CCN(C(=O)CN2C(=O)C(=O)N(C)C2=O)c2ccccc2S1 (stereo not drawn) | 44* | 1 | -4 | -1 | -3 | 0%
